Experimental data taken from the supplement of paper PMC6555819.

Tests used:
Assay in all cases: PBM binding z-score (relative to random genomic background probes); higher = stronger binding; sequences stand for … in GC…GCGATTGACAGCGTAGAATGAAGG
[1] = system: FXR:RXRa (NR concentration 270 nM, RXRa partner concentration 90 nM)
Outline: (§1)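 Random background probes are the reference for binding z-scores. These scores derive from regression-normalized fluorescence on custom Agilent 4×180K protein-binding microarrays incubated 1 h with ligand-free nuclear receptor dimers. Binding was detected with antibodies against each partner (one per run).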

[2] = system: LXRa:RXRa (NR concentration 270 nM, RXRa partner concentration 90 nM)
Outline: as §1

[3] = system: LXRa homodimer (NR concentration 270 nM)
Outline: as §1

[4] = system: LXRb:RXRa (NR concentration 270 nM, RXRa partner concentration 90 nM)
Outline: as §1

[5] = system: LXRb homodimer (NR concentration 270 nM)
Outline: as §1

[6] = system: PPARa:RXRa (NR concentration 270 nM, RXRa partner concentration 90 nM)
Outline: as §1

[7] = system: PPARg:RXRa (NR concentration 180 nM, RXRa partner concentration 90 nM)
Outline: as §1

[8] = system: PPARg:RXRa 270nM:90nM, anti-RXR (NR concentration 270 nM, RXRa partner concentration 90 nM)
Outline: as §1

[9] = system: PPARg:RXRa 30nM:10nM, anti-RXR (NR concentration 30 nM, RXRa partner concentration 10 nM)
Outline: as §1

[10] = system: PPARg:RXRa 90nM:30nM, anti-RXR (NR concentration 90 nM, RXRa partner concentration 30 nM)
Outline: as §1

[11] = system: PPARg:RXRa DBDmut IVT, anti-RXR (DBD mutation: RXRa K156A/R161A, NR concentration 270 nM, RXRa partner concentration 90 nM)
Outline: as §1

[12] = system: PPARg:RXRa IVT, anti-PPARg (NR concentration 270 nM, RXRa partner concentration 90 nM)
Outline: as §1

[13] = system: PPARg DBDmut:RXRa IVT, anti-PPARg (DBD mutation: PPARg1 K132A/R137A, NR concentration 270 nM, RXRa partner concentration 90 nM)
Outline: as §1

[14] = system: PPARg DBDmut IVT, anti-PPARg (DBD mutation: PPARg1 K132A/R137A, NR concentration 270 nM)
Outline: as §1

[15] = system: PPARg homodimer (NR concentration 180 nM)
Outline: as §1

[16] = system: PXR:RXRa (NR concentration 270 nM, RXRa partner concentration 90 nM)
Outline: as §1

[17] = system: PXR homodimer (NR concentration 270 nM)
Outline: as §1

[18] = system: RARa:RXR (NR concentration 270 nM, RXRa partner concentration 90 nM)
Outline: as §1

[19] = system: RARa homodimer (NR concentration 270 nM)
Outline: as §1

[20] = system: RARb:RXRa (NR concentration 270 nM, RXRa partner concentration 90 nM)
Outline: as §1

Sequence	PBM binding z-score [1]	PBM binding z-score [2]	PBM binding z-score [3]	PBM binding z-score [4]	PBM binding z-score [5]	PBM binding z-score [6]	PBM binding z-score [7]	PBM binding z-score [8]	PBM binding z-score [9]	PBM binding z-score [10]	PBM binding z-score [11]	PBM binding z-score [12]	PBM binding z-score [13]	PBM binding z-score [14]	PBM binding z-score [15]	PBM binding z-score [16]	PBM binding z-score [17]	PBM binding z-score [18]	PBM binding z-score [19]	PBM binding z-score [20]
TAGCCTAGGTCCTGCGGGCCAGTATAGTGTCGGC	-1.69	-1.08	-1.14	-1.49	-1.06	-1.2	-0.732	-0.789	-0.922	-1.13	-1.61	-0.181	-1.11	-0.969	-1.72	-0.971	-1.03	-0.898	-1.52	-0.954
TTACCAAGTTGAAGGTCGTTGATCCCTCTGTAGA	2.26	2.28	0.241	1.56	-0.05	1.59	0.598	2.48	1.36	2.27	0.297	0.442	0.321	-0.391	0.828	1.59	0.298	1.21	0.00913	1.15
TCTAGCAGGCCAGAGGGTCACTCAAGAGGTACGG	0.812	1.03	-0.601	0.926	-1.51	2.39	1.43	2.72	2.09	2.57	0.944	0.645	-0.27	-1.24	0.106	1.57	-0.442	2.03	-0.734	2.09
GCGACTGGGGCATCAGCAGTTTACCATAACTTAA	-0.0811	-0.328	-0.256	0.505	-0.674	0.605	0.756	1.18	-0.193	0.414	3.71	2.93	-0.206	0.0271	0.458	0.227	0.14	0.0655	0.0729	0.388
TGAATGAGGTTATAAGATCAGGCAACGTTGCAAA	1.34	1.51	-0.418	1.22	-0.11	2.69	1.48	2.02	1.21	1.73	0.78	1.81	1.1	0.207	0.125	0.75	-0.349	1.52	0.212	1.24
TTACCAAGGGGAGCTGAGGTCGTTGATCCAACTC	1.8	0.173	-0.107	0.623	-0.398	0.818	-0.207	0.37	0.187	-0.00393	0.0938	0.219	-0.939	-0.633	-0.405	2.35	0.544	1.03	-0.882	0.604
ACTAGCAGACCAAGGGTCACTCAAGATTAGTCCG	2.1	2.89	0.341	2.8	-0.191	3.74	4.94	5.53	3.15	5.96	0.108	1.84	0.151	-0.38	1.55	2.8	-0.1	3.46	1.31	3.28
ATACCAAGGTGATCTTGAGGTCGTTGATACTAAC	2.36	2.49	1.86	1.92	0.411	1.91	0.527	0.843	-0.161	0.624	0.853	1.45	0.8	0.628	1.02	3.3	2.03	2.54	0.867	1.71
CCTCGGAGGGCAACAGGAGGTCAGAGCTGCCAGA	2.19	3.83	1.29	2.23	-0.758	3.02	0.969	1.32	-0.587	0.405	0.555	1.54	-1.74	-1.13	1.67	3.35	-0.207	3.63	0.286	3.71
CCTGCTAGGTCAAGGTCAGCTAATCTACAGTATG	4.87	3.95	1.09	3.19	0.294	4.45	3.7	4.63	1.39	3.47	4.9	4.64	0.201	-0.28	2.21	3.45	0.401	3.88	1.15	5.09
CTACCAAGGTGAACAAGGGCGTTGATTACTATTC	0.636	0.274	-0.543	0.44	-0.701	1.39	0.678	0.967	-0.0752	0.624	2.71	2.55	-0.498	0.223	0.114	0.993	-0.0327	0.539	-0.306	1.81
ATATGTAGGTTACATCCGGGTCATTCAGGCTATG	2.66	4.27	1.82	3.02	0.76	4.32	5.92	5.17	2.54	4.54	7.56	7.11	2.58	1.6	2.15	3.62	2.13	3.64	0.928	2.23
CCAGACAGATGAGAAGGTAACTCAGCCTCGATTA	-0.147	-0.0249	0.532	-0.254	-0.206	-0.358	0.455	-0.402	-0.157	-0.366	0.125	-0.374	0.361	-0.388	1.08	-0.297	0.323	-0.00624	1.43	-0.0941
TCTATTAGTTGATAAGGGCAACCGAAACAGCGGA	0.612	0.486	0.203	0.463	0.396	0.736	0.322	1.86	3.81	2.97	1.65	0.714	0.803	1.07	0.853	0.671	0.649	0.881	0.996	1.6
CCTACTGGGCCTCGAAAGGTCATTGATTCAGTGA	3.05	3.94	4.13	3.74	0.187	4.05	1.44	2.98	0.556	1.97	2.57	3.15	-1.13	-0.00532	2.06	4.88	1.11	4.9	0.198	3.66
TCTATTAGATGAAGGGCAACCGACGAGTCCGTTT	0.734	0.81	-0.159	0.733	0.205	0.841	0.575	2.01	3.7	2.93	2.54	0.861	0.95	0.278	0.308	0.796	1.11	0.642	0.636	1.47
TAGCCTAGGTCATTGGGCAAGTATAGTACGCATC	4.44	3.37	0.712	2.16	0.361	3.46	2.93	3.07	0.725	1.95	1.66	3.17	0.399	-0.561	1.19	1.64	-0.337	2.38	-0.275	3.66
GCTGCTAGGCCAGGTTGGTCAGCTAACGGGTACG	-1	-1.03	-0.776	-1.31	-1.37	-1.27	-0.607	-1.01	-1.22	-1.17	-0.104	-0.575	-1.57	-1.24	-1.2	-1.06	-0.918	-0.979	-0.954	0.166
CCTACTGGGCCAGGAAAGGTCATTGATTCAGTGA	3.42	4.12	3.32	3.74	-0.202	4.18	1.95	3.03	0.929	2.15	2.65	3.05	-0.225	-1.01	2.36	4.78	0.786	4.87	0.0596	3.71
ATCGAAAGGTCGACGACGTGAGTATACACCGTTT	3.9	3.08	-0.00126	2.61	0.501	4.21	2.29	2.7	0.988	1.77	0.416	1.22	1.4	1.43	1.37	2.32	-0.182	3.07	0.0928	3.72
CCGACTGGGGCAAAGGTTGCCATACTCAGTACGA	-0.0811	-0.081	-0.3	0.302	-1.06	4.05	9.16	7.89	7.65	8.16	4.21	4.73	-0.511	-0.658	0.733	0.388	-0.135	1.14	-0.228	1.03
TGTCAAAGTTCAAAGGAAACGTAAGTATCCACAC	6.34	5.91	3.73	3.56	1.37	4.94	7.64	7.15	4.84	6.6	-0.506	3.75	1.36	1.26	2.31	4.33	1.78	3.21	1.06	4.95
TCATATCGGTAAAAGGTGAAAGTCGGTGTGGTAA	1.65	1.77	0.323	1.52	0.181	4.23	6.69	6.91	6.64	7.74	3	3.46	0.579	1.77	2.19	1.25	0.807	2.24	1.92	1.97
AGAACGAGGGCAATGAGTGGATAGCACGGGTGGC	0.0707	0.00914	-0.454	-0.474	-0.905	1.12	1.49	0.671	0.264	0.612	3.17	2.32	0.26	-0.542	-0.143	-0.0216	-0.0699	-0.0529	0.296	1.72
ACAGACAGGTGATGAAGGGAACTCAGGCTATCAT	-0.0225	-0.0438	-0.158	-0.298	-0.495	-0.115	0.754	0.00384	0.0362	-0.027	0.344	0.145	0.471	-0.0521	0.0738	-0.382	0.482	-0.121	0.0733	0.0899
CGAACGAGGGCATTAGTTGATAGCAAATGCCGAT	0.0908	-0.0116	-0.501	-0.0875	-0.766	0.595	0.83	0.432	0.0228	-0.0505	2.78	1.35	-1.12	-0.313	-0.0468	0.174	0.377	0.239	-0.278	1.51
TCGAGTAGGTTTGTCGGGGCATTCAGCCAACATA	0.314	0.103	0.0222	0.558	-0.504	0.326	-0.493	0.144	1.1	0.717	0.713	0.173	-1.6	-0.328	0.186	0.311	-0.236	0.224	-0.837	0.0444
AATACATGGTCACTAGGCCAGAGTAGGTACGAAT	-0.31	-0.00437	-0.0579	-0.301	-0.193	0.587	1.65	1.15	0.153	0.688	1.04	2.74	0.798	1.09	0.338	-0.198	-0.158	-0.153	-0.0326	1.14
